Hits are enriched below; roughly 2.4% of the tested compounds scored in any of these assays.
C diff growth – inhibitors of Clostridium difficile growth. actives 0.25% (n = 86,000). growth activity, negative = inhibition, % at 16 µg/mL (by protocol). Clostridium difficile clinical isolate growth, OD600, 24 h; stronger effect = lower value;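 active = mean growth activity at or below -80% and every replicate also at or below -80%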;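 note: 0% = DMSO wells and -100% = levofloxacin 16 µg/mL wells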
Pf Dd2 inh – blocks growth of Plasmodium falciparum Dd2 parasites. actives 2.3% (n = 94,000). P. falciparum Dd2 growth, SYBR Green, 72 h; stronger effect = lower value. activity change, % at 10 µM; in the data active = activity change below about -80%
* marks the source's active call; other numbers are inactive results; x = no result given.

SMILES	C diff growth	Pf Dd2 inh
CCCC(=O)Nc1ccc2c(c1)C(=O)N(C)C[C@H](OC)[C@H](C)CN(Cc1ccc(-c3ccccn3)cc1)[C@@H](C)CO2	x	-30
C[C@H](CO)N1C[C@H](C)[C@@H](CN(C)C(=O)CN(C)C)Oc2cc(C#Cc3ccccc3)ccc2S1(=O)=O	4	-83*
C[C@H](CO)N1C[C@H](C)[C@H](CN(C)C(=O)Nc2cccc(Cl)c2Cl)OCc2ccccc2-c2c(n(C)c3ccccc23)C1=O	3	-79
C[C@H]1CN([C@@H](C)CO)C(=O)Cc2cc(NC(=O)Nc3ccccc3)ccc2O[C@@H]1CN(C)C(=O)Nc1ccccc1	0	4
Cn1cnc(S(=O)(=O)N[C@H]2C=C[C@H](CC(=O)Nc3ccccc3)O[C@@H]2CO)c1	-2	x
C[C@H](CO)N1C[C@H](C)[C@H](CN(C)C(=O)c2ccc(F)cc2)OCc2ccccc2-c2c(n(C)c3ccccc23)C1=O	x	-86*
C[C@H](CO)N1C[C@H](C)[C@@H](CN(C)C(=O)Cc2ccccc2)OCc2ccccc2-c2c(n(C)c3ccccc23)C1=O	31	-81*
C[C@H](CO)N1C[C@H](C)[C@H](CN(C)C(=O)Cc2ccccc2)OCc2ccccc2-c2c(n(C)c3ccccc23)C1=O	-5	-73
C[C@@H]1CN([C@@H](C)CO)C(=O)c2cccc(NC(=O)C3CCOCC3)c2O[C@@H]1CN(C)S(=O)(=O)c1cn(C)cn1	3	20
C[C@H](CO)N1C[C@H](C)[C@@H](CN(C)Cc2ccc(C(F)(F)F)cc2)OCCCC[C@H](C)Oc2ccc(NC(=O)CCCN(C)C)cc2C1=O	6	-77
COc1ccc(NC(=O)Nc2cccc3c2O[C@H](CN(C)C(=O)Nc2ccc4c(c2)OCO4)[C@@H](C)CN([C@@H](C)CO)C3=O)cc1	x	-11
COc1ccc2c3c(n(C)c2c1)[C@H](CO)N(C(=O)C1CC1)CC31CN(C(=O)C2CCOCC2)C1	-1	-87*
O=C(c1ccc(F)cc1)N1CC(=O)N2[C@H](CO)[C@H](c3ccc(C#Cc4ccc(F)cc4)cc3)[C@H]2C1	9	-91*
C[C@H](CO)N1C[C@H](C)[C@@H](CN(C)Cc2ccc(C(=O)O)cc2)Oc2ccc(NS(=O)(=O)c3ccccc3)cc2CC1=O	-3	16
COc1ccc(NC(=O)Nc2ccc3c(c2)C(=O)N([C@@H](C)CO)C[C@@H](C)[C@H](CN(C)S(=O)(=O)c2c(C)noc2C)OCCCC[C@@H](C)O3)cc1	-2	-17
C[C@H](CO)N1C[C@H](C)[C@H](CN(C)C(=O)c2ccncc2)OCc2cn(nn2)CCCC1=O	-6	-2
Cc1ccc(S(=O)(=O)N(C)C[C@@H]2Oc3c(NC(=O)C4CCOCC4)cccc3C(=O)N([C@@H](C)CO)C[C@H]2C)cc1	1	-3
C[C@@H]1CN([C@H](C)CO)C(=O)c2cc(NC(=O)Nc3cccc4ccccc34)ccc2O[C@@H](C)CCCCO[C@@H]1CN(C)S(=O)(=O)c1cn(C)cn1	21	-88*
C[C@H]1CCCCO[C@H](CN(C)C(=O)Nc2ccc(C(F)(F)F)cc2)[C@@H](C)CN([C@@H](C)CO)C(=O)c2cc(NS(=O)(=O)c3ccccc3)ccc2O1	0	-68
CN(C)C(=O)c1cccc(-c2ccc(C3[C@@H]4CN(Cc5ccccc5F)C[C@H]3N4)cc2)c1 (stereo not given in full)	59	-55
C[C@@H]1CN([C@H](C)CO)C(=O)c2c(c3ccccc3n2C)-c2ccccc2CO[C@@H]1CN(C)Cc1ccc(Oc2ccccc2)cc1	10	-71
COc1ccc(S(=O)(=O)Nc2ccc3c(c2)C(=O)N([C@@H](C)CO)C[C@@H](C)[C@@H](CN(C)C(=O)Nc2ccc(C(F)(F)F)cc2)OCCCC[C@H](C)O3)cc1	9	-87*
C[C@@H]1CN([C@@H](C)CO)C(=O)c2c(c3ccccc3n2C)-c2ccccc2CO[C@H]1CN(C)Cc1cccc(C(F)(F)F)c1	31	-92*
COc1ccc(NC(=O)Nc2cccc3c2O[C@H](CN(C)C(=O)Nc2cccc4ccccc24)[C@@H](C)CN([C@H](C)CO)C3=O)cc1	-5	-32
C[C@@H]1CCCCO[C@@H](CN(C)C(=O)Nc2ccc(C(F)(F)F)cc2)[C@@H](C)CN([C@@H](C)CO)C(=O)c2cc(NC(=O)C3CCCCC3)ccc2O1	-2	-92*
COc1ccc2c3c(n(C)c2c1)[C@@H](CO)NCC31CCN(C(=O)c2cccc(F)c2)CC1	4	-39
C[C@@H]1CCCCO[C@@H](CN(C)Cc2ccc3c(c2)OCO3)[C@@H](C)CN([C@@H](C)CO)C(=O)c2cc(NC(=O)Nc3ccc(C(F)(F)F)cc3)ccc2O1	-37	-56
C[C@H](CO)N1C[C@H](C)[C@@H](CN(C)Cc2ccc(C(=O)O)cc2)Oc2cc(/C=C/c3ccccc3)ccc2S1(=O)=O	-3	-26
COc1ccc(S(=O)(=O)Nc2ccc3c(c2)CC(=O)N([C@H](C)CO)C[C@@H](C)[C@H](CN(C)Cc2ccc(C(=O)Nc4ccccc4N)cc2)O3)cc1	-5	8

Assay outcomes as filed in PubChem.
